The record followed here is paper PMC4552634, “A New Set of Chemical Starting Points with Plasmodium falciparum Transmission-Blocking Potential for Antimalarial Drug Discovery” (PLoS ONE, 2015).

The campaign covered roughly 13,000 compounds. About 3,200 (25%) showed an effect of 50% or more. The list shows a part of the results.

The test system of the experiment is P. falciparum stage V gametocytes. Set-up: BacTiter-Glo ATP luminescence viability of purified stage V gametocytes in 384-well plates, per cent inhibition versus DMSO. The conditions noted are these: 48 h, 5 µM; inhibitor.
For `O=C(Cc1ccccc1)NC(CCN1CCC(NC(=O)c2ccc(Cl)cc2)CC1)c1ccc(Cl)c(Cl)c1` (stereo not drawn) [TCMDC-141709], the % Inhibition (usually the drop in the measured response relative to a control, in per cent) is -3.295%.
For `O=C(NCCN1CCCC1)c1ccc(-c2ccc(-c3nc4cc(C(F)(F)F)ccc4[nH]3)s2)cc1` [TCMDC-132315], the “% Inhibition” value is 12.27%.
For the molecule `COc1ccc2[nH]cc(C3CC4CCC(C3)N4CCC3CCN(C(=O)/C=C/c4ccc(Cl)c(Cl)c4)CC3)c2c1` (stereo not drawn) [TCMDC-139670], the “% Inhibition” value turned out to be 106%.
As for `CN1CCN(c2ccc(Nc3c(C(N)=O)cnc4cc(-c5ccoc5)ccc34)cc2C(F)(F)F)CC1.Cl` [TCMDC-135443], the “% Inhibition” value was 2.768%.
For the molecule `Fc1ccc2nc(Nc3nc(-c4ccccn4)cs3)sc2c1` [TCMDC-125540], the “% Inhibition” value was 71.85%.
The result for `CCCc1cc(NCC)nc(Nc2ccc(F)cc2)n1` [TCMDC-134011] reads 18.21%.
Turning to `N#Cc1ccc(-c2ccc(C(=O)Nc3ccc4c(c3)CCN(C3CCC3)CC4)nc2)cc1` [TCMDC-136032], the “% Inhibition” value was 15.17%.
With `N#Cc1ccc2c(c1)CCN(CCC1CCC(NC(=O)/C=C/c3c[nH]c4c(Br)cccc34)CC1)CC2` (stereo not drawn) [TCMDC-139672], the “% Inhibition” value turned out to be -4.951%.
Turning to `NCCNc1ccc([N+](=O)[O-])cc1C(=O)Nc1cccc(C(F)(F)F)c1` [TCMDC-123677], the “% Inhibition” value came to 3.903%.
As to `CCCCn1c(SC(C)C)nc2c(c1=O)C1(CCCCC1)Cc1ccccc1-2` [TCMDC-123893], the “% Inhibition” value is -5.467%.
Consider `O=c1cc(NCCCNCc2cc(Cl)cc(Cl)c2OCc2ccccc2)[nH]c2ccccc12` [TCMDC-139488], for which the “% Inhibition” value is -11.96%.
Turning to `OC(CNc1ccnc(Nc2ccc(Cl)cc2)n1)c1cccc(C(F)(F)F)c1` (stereo not drawn) [TCMDC-136587], the “% Inhibition” value is recorded as 30.58%.
As for `CC(=O)Nc1cccc(C(=O)Nc2ccc(-c3cccc(-c4nc5ccc(F)cc5[nH]4)c3)cc2)c1` [TCMDC-132135], the “% Inhibition” value is -4.902%.
Regarding `COc1ccc(-c2cc3nc4c(c(NCCCn5ccnc5)n3n2)CCCC4)cc1` [TCMDC-124389], the “% Inhibition” value is -21.29%.
For the molecule `OC1(c2ccc(Br)cc2)CCN(C2CCN(Cc3ccccc3)CC2)CC1` [TCMDC-124137], the “% Inhibition” value is reported as 40.29%.
In the case of `O=C(NCC1Cc2cc(Oc3ccccc3)ccc2O1)c1ccc([N+](=O)[O-])o1` (stereo not drawn) [TCMDC-124802], the “% Inhibition” value was 28.95%.
With `Cc1cccc(-c2ccc(NC(=O)Nc3ccc4nccc(N5CCN(C)CC5)c4c3)cc2C)n1` [TCMDC-139353] the figure was 26.78%.
With `Cc1ccc(-n2cc(CNCC3CCN(CCO)CC3)c(-c3ccc(F)cc3)n2)cc1` [TCMDC-124689] the figure was 28.13%; with `COc1ccc2nc(C)cc(NN=Cc3ccc(F)cc3)c2c1` [TCMDC-123973], 111.2%; with `NCc1cccc(-c2ccc(CNC3CCN(Cc4ccccc4)CC3)cc2)c1` [TCMDC-140486], 46.75%.
With `COc1ccc(NC(=O)C2c3ccccc3C(=O)N(CC(C)C)C2c2cccs2)cc1OC` (stereo not drawn) [TCMDC-125289], the “% Inhibition” value turned out to be 95.75%.
Consider `Clc1ccc2c(NN=Cc3ccccc3)ccnc2c1` [TCMDC-123962], for which the “% Inhibition” value was -43%.
For the molecule `NC1=NC(CCc2ccccc2)N(c2ccc(Cl)cc2)C(N)=N1` (stereo not drawn) [TCMDC-131290], the “% Inhibition” value is recorded as 6.603%.
Turning to `CCCCCCCCCC(=O)NCC1CC(Br)=NO1` (stereo not drawn) [TCMDC-137735], the “% Inhibition” value is 4.616%.
For the molecule `COc1ccc(NC(=O)[C@H](Cc2ccccc2)Nc2cc(C)nc(NCCc3cccs3)n2)cc1` [TCMDC-134873], the “% Inhibition” value is 39.58%.
Regarding `CCc1ccc(NC(=O)c2ccc(CN3CCCN(Cc4cccc(C)c4)CC3)cc2)cc1` [TCMDC-136440], the “% Inhibition” value is recorded as -10.99%.
In the case of `COc1cccc(Nc2c(C(N)=O)cnc3ccc(-c4ccccc4)cc23)c1` [TCMDC-135227], the “% Inhibition” value is listed as 39.19%.
As to `O=C(CNC(=O)c1ccc(O)cc1)Nc1ccc(-c2cccc(-c3nc4ccc(C(F)(F)F)cc4[nH]3)c2)cc1` [TCMDC-136817], the “% Inhibition” value is on record as -15.92%.
With `CCc1cn2c3c(cc(C(=O)N[C@@H](Cc4ccccc4)[C@H](O)CNCc4cccc(C)c4)cc13)N(C)S(=O)(=O)CC2` [TCMDC-135923], the “% Inhibition” value is listed as 15.33%.
Turning to `OC(c1ccccc1)C1CN(CCc2ccccc2)CCC1(O)c1ccccc1` (stereo not drawn) [TCMDC-131287], the “% Inhibition” value came out at -3.552%.
Take `O=C(c1ccc([N+](=O)[O-])o1)N1CCN(c2ccccc2)CC1` [TCMDC-125833]: the “% Inhibition” value is 2.332%.
For the molecule `O=S(=O)(NC1CCC(CN2CCC(c3c[nH]c4ccccc34)CC2)CC1)c1ccc(Cl)c(Cl)c1` (stereo not drawn) [TCMDC-140164], the “% Inhibition” value worked out at 18.4%.
Consider `COc1ccc(-c2cnc(N)c(-c3nc4ccc(Br)cc4[nH]3)c2)cc1` [TCMDC-133074], for which the “% Inhibition” value is reported as -6.966%.
In the case of `Cc1c2ccncc2c(C)c2c1[nH]c1cc(Cc3ccccc3)c(O)cc12` [TCMDC-132053], the “% Inhibition” value turned out to be 89.31%.
For `CC(C)C[C@H](NC(=O)c1ccc(OCCN2CCOCC2)cc1)C(=O)N[C@H](/C=N/NC(=O)OC(C)(C)C)CCc1ccccc1` [TCMDC-136028], the “% Inhibition” value turned out to be -97.84%.
Consider `CCN(CCN(C)C)Cc1ccc(-c2ccc(NS(=O)(=O)c3cccc(Cl)c3)cc2)cc1` [TCMDC-136601], for which the “% Inhibition” value was 2.097%.
On to `COC(=O)C(C)(C)Cc1c(SC(C)(C)C)c2cc(C(C)C)ccc2n1Cc1ccc(Cl)cc1` [TCMDC-131973], for which the “% Inhibition” value is reported as 5.735%.
With `Cc1cc(NCCC(=O)Nc2ccccc2)nc(NCCc2cccnc2)n1` [TCMDC-134880], the “% Inhibition” value is recorded as 47.41%.
The result for `Cc1cccc2[nH]c(-c3cccc(-c4cccc(NC(=O)Cc5cnc[nH]5)c4)c3)nc12` [TCMDC-136950] reads -8.646%; that for `C/C=C1\CN2CC[C@H]1C[C@@H]2[C@@H](O)c1ccnc2ccc(O)cc12` [TCMDC-138273], 7.487%.
With `CC(C)N1CCN(C(CN2CCN(CCCOc3ccc4ccccc4c3)CC2)c2ccc(F)cc2)CC1` (stereo not drawn) [TCMDC-135495] the figure was 83.07%; with `Cc1cc(N[C@@H](Cc2ccccc2)C(=O)Nc2ccccc2)nc(NCCc2cccnc2)n1` [TCMDC-134820], 59.14%.
`CC1CN(c2cnn(Cc3ccc(NC(=O)Nc4ccc(-c5ccccc5)cc4)cc3)c(=O)c2Cl)CC(C)N1` (stereo not drawn) [TCMDC-141940]: the “% Inhibition” value came to 80.37%.
The result for `CN1CCCC(CN2CCN(Cc3cccc(-c4ccc(-c5nc6ccccc6[nH]5)cc4)c3)CC2)C1` (stereo not drawn) [TCMDC-133888] reads 60.97%; that for `COc1cccc(C=CC(=O)NC2CCC(CN3CCC(c4c[nH]c5ccccc45)CC3)CC2)c1OC` (stereo not drawn) [TCMDC-139902], 78.88%.
